Assay results: PubChem BioAssay (NCI)
About 83,000 compounds went through this panel and 20% of them were active in at least one assay; those are over-represented in the sample as a whole.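 Treatment: one concentration, 48 hours, 96-well format. Scoring: percent growth, with anything below 10 considered active.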 Calls of active or inactive are those of the source.

Legend:
Test in all cases: NCI-60 one-dose screen, 48 h (100 = growth as untreated, 0 = no growth, -100 = all killed)
OVCAR-8 ovarian = details: 10 µM unless noted
OVCAR-5 ovarian = details: 10 µM unless noted
OVCAR-4 ovarian = details: 10 µM unless noted
SK-OV-3 ovarian = details: 10 µM unless noted
IGROV1 ovarian = details: 10 µM unless noted
HS 578T breast = details: 10 µM
NCI/ADR-RES ovarian = details: 10 µM unless noted
T-47D breast = details: 10 µM unless noted
BT-549 breast = details: 10 µM unless noted
SW-620 colon = details: 10 µM unless noted
MCF7 breast = details: 10 µM unless noted
HCT-116 colon = details: 10 µM unless noted
HCC-2998 colon = details: 10 µM unless noted
KM12 colon = details: 10 µM unless noted
RPMI-8226 leukemia = details: 10 µM unless noted
OVCAR-3 ovarian = details: 10 µM unless noted
MDA-MB-435 melanoma = details: 10 µM unless noted

Measured: growth

c1ccc2c(c1)cnc1ccccc12
inactive: OVCAR-8 ovarian 97.5% | OVCAR-5 ovarian 92.2% | OVCAR-4 ovarian 96.3% | SK-OV-3 ovarian 96.1% | IGROV1 ovarian 121% | HS 578T breast 100% | NCI/ADR-RES ovarian 101% | T-47D breast 96.8% | BT-549 breast 106% | SW-620 colon 98.5% | MCF7 breast 94.3% | HCT-116 colon 100% | HCC-2998 colon 101% | KM12 colon 102%

Cc1ccc(/C=C/C(=N/N=C(N)N)c2ccccc2)cc1
active: SK-OV-3 ovarian 9.84% | OVCAR-3 ovarian -28.6% | HS 578T breast -5.3% | MDA-MB-435 melanoma -16.9%
inactive: RPMI-8226 leukemia 11.1% | OVCAR-8 ovarian 24.6% | OVCAR-5 ovarian 54.4% | IGROV1 ovarian 43.1% | NCI/ADR-RES ovarian 35.2% | T-47D breast 40.9% | BT-549 breast 47.7% | SW-620 colon 25.9% | MCF7 breast 11.6% | HCT-116 colon 20.1% | HCC-2998 colon 20.9% | KM12 colon 14.8%

CC(=O)[C@@]1(O)[C@H](C)C[C@H]2[C@@H]3C=C(C)C4=Cc5c(cnn5-c5ccccc5)C[C@]4(C)[C@H]3[C@@H](O)C[C@@]21C
inactive: OVCAR-8 ovarian 37.3% | OVCAR-5 ovarian 40.6% | OVCAR-4 ovarian 56.5% | SK-OV-3 ovarian 38.7% | NCI/ADR-RES ovarian 27.1% | T-47D breast 44.4% | MDA-MB-435 melanoma 37.7% | MCF7 breast 15.5% | HCT-116 colon 14.4% | HCC-2998 colon 19.8%
active: IGROV1 ovarian -16.8% | OVCAR-3 ovarian 8.02% | HS 578T breast 5.32% | SW-620 colon -59.9% | KM12 colon -45%

Cc1ccc(O)c(Cc2ccccc2)c1
inactive: OVCAR-8 ovarian 102% | OVCAR-5 ovarian 104% | OVCAR-4 ovarian 108% | SK-OV-3 ovarian 110% | IGROV1 ovarian 132% | OVCAR-3 ovarian 100% | HS 578T breast 91.3% | NCI/ADR-RES ovarian 99.7% | T-47D breast 101% | BT-549 breast 92.4% | MDA-MB-435 melanoma 107% | SW-620 colon 98.4% | MCF7 breast 114% | HCT-116 colon 98% | HCC-2998 colon 102% | KM12 colon 103%

COc1cc(/C=C/c2ccc3c(Br)cc(Br)c(O)c3n2)ccc1O
inactive: OVCAR-8 ovarian 17.5% | OVCAR-5 ovarian 63.2% | OVCAR-4 ovarian 17.4% | SK-OV-3 ovarian 58.2% | MDA-MB-435 melanoma 32% | SW-620 colon 18.3% | MCF7 breast 10.2% | HCC-2998 colon 35% | KM12 colon 20.8%
active: IGROV1 ovarian -44.8% | OVCAR-3 ovarian 1.97% | HS 578T breast 3.67% | NCI/ADR-RES ovarian 6.88% | T-47D breast 4.66% | HCT-116 colon 1.68%

C1=C\CCCCN2CC[C@H]3[C@H](CCCC/C=C\CCCN4C[C@@H](CCCCC/1)C[C@@H]3C4)C2
inactive: OVCAR-8 ovarian 77.4% | OVCAR-5 ovarian 87.6% | OVCAR-4 ovarian 74.2% | SK-OV-3 ovarian 83.9% | OVCAR-3 ovarian 49.1% | NCI/ADR-RES ovarian 77.5% | T-47D breast 71.4% | BT-549 breast 89.5% | SW-620 colon 79.8% | MCF7 breast 22.7% | HCT-116 colon 43.6% | HCC-2998 colon 22.1% | KM12 colon 58.1%
active: IGROV1 ovarian -11.3% | HS 578T breast 9.63% | MDA-MB-435 melanoma -70.3%

COc1cc2c(cc1I)-c1c(cc(OC)c(OC)c1OC)CC[C@@H]2NC(C)=O
active: IGROV1 ovarian 9.96% | HS 578T breast -21.4% | NCI/ADR-RES ovarian -19.2% | MDA-MB-435 melanoma -8.3% | HCT-116 colon 6.59% | HCC-2998 colon 0.415% | KM12 colon 7.62%
inactive: RPMI-8226 leukemia 35.5% | OVCAR-5 ovarian 36% | OVCAR-4 ovarian 40.8% | SK-OV-3 ovarian 10.3% | OVCAR-3 ovarian 17.3% | T-47D breast 55.3% | BT-549 breast 47.7% | SW-620 colon 10.3% | MCF7 breast 11.3%

CCOc1c(C#N)c2c(N)ncnc2n1C1OC(CO)C(O)C1O (centres undefined)
active: IGROV1 ovarian -57.7% | OVCAR-3 ovarian -41.4% | SW-620 colon 4.66% | MCF7 breast -3.56% | HCT-116 colon 3.41%
inactive: OVCAR-8 ovarian 89.6% | OVCAR-5 ovarian 83.6% | OVCAR-4 ovarian 56.1% | SK-OV-3 ovarian 52.9% | HS 578T breast 50.9% | NCI/ADR-RES ovarian 62.4% | T-47D breast 15.4% | MDA-MB-435 melanoma 18.1% | HCC-2998 colon 84.1% | KM12 colon 10.6%

CC(OC(=O)Nc1cccc(Cl)c1)C(=O)O (centres undefined)
inactive: OVCAR-8 ovarian 95.3% | OVCAR-5 ovarian 89.1% | OVCAR-4 ovarian 98.6% | SK-OV-3 ovarian 99.1% | IGROV1 ovarian 104% | OVCAR-3 ovarian 96.3% | HS 578T breast 96.4% | NCI/ADR-RES ovarian 96.8% | T-47D breast 93.2% | BT-549 breast 113% | MDA-MB-435 melanoma 82.8% | SW-620 colon 99.5% | MCF7 breast 99.7% | HCT-116 colon 97.2% | HCC-2998 colon 99.8%

CO[C@@]12[C@@H]3NC3CN1C1=C(C(=O)C(N)=C(C)C1=O)[C@@H]2COC(N)=O (some centres undefined)
inactive: OVCAR-8 ovarian 15.8% | OVCAR-5 ovarian 45.7% | IGROV1 ovarian 33.1% | HS 578T breast 70.9% | NCI/ADR-RES ovarian 51.4% | T-47D breast 40.8% | BT-549 breast 28.6% | MDA-MB-435 melanoma 34.9% | SW-620 colon 10.4%
active: SK-OV-3 ovarian 5.63% | MCF7 breast 6.55% | HCT-116 colon 6.78% | HCC-2998 colon -44.8%

CN1CCN(Cc2ccc(NC(=O)c3ccc(C#N)c(C#Cc4cnc(N)c5ncccc45)c3)cc2C(F)(F)F)CC1
active: HCT-116 colon -10.5%
inactive: RPMI-8226 leukemia 69.7% | OVCAR-5 ovarian 18% | OVCAR-4 ovarian 75.2% | SK-OV-3 ovarian 97.6% | IGROV1 ovarian 55.3% | OVCAR-3 ovarian 102% | HS 578T breast 68.2% | NCI/ADR-RES ovarian 94% | T-47D breast 112% | BT-549 breast 103% | MDA-MB-435 melanoma 56% | SW-620 colon 23.4% | MCF7 breast 16.3% | HCC-2998 colon 112% | KM12 colon 13.5%

CCCCCNCCCCCNc1cc(OC)cc2cccnc12
inactive: OVCAR-8 ovarian 101% | OVCAR-5 ovarian 87.2% | OVCAR-4 ovarian 37.1% | SK-OV-3 ovarian 91.2% | IGROV1 ovarian 98.3% | OVCAR-3 ovarian 75.6% | HS 578T breast 102% | NCI/ADR-RES ovarian 88.6% | T-47D breast 68.1% | BT-549 breast 69.2% | MDA-MB-435 melanoma 103% | SW-620 colon 90.9% | MCF7 breast 50.6% | HCT-116 colon 63.5% | HCC-2998 colon 93.4% | KM12 colon 103%

C=C(C)C1CCC2(C(=O)O)CCC3(C)C(CCC4C5(C)CCC(O)C(C)(C)C5CCC43C)C12 (centres undefined)
inactive: SK-OV-3 ovarian 28% | MDA-MB-435 melanoma 48.6%
active: RPMI-8226 leukemia 7.96% | OVCAR-5 ovarian -87.3% | OVCAR-4 ovarian -40.7% | IGROV1 ovarian 7.47% | OVCAR-3 ovarian -56.1% | NCI/ADR-RES ovarian -54% | T-47D breast -1.03% | BT-549 breast -57.5% | MCF7 breast 1.31% | HCT-116 colon -88.5% | KM12 colon -26.6%

N#Cc1c(NN)n(C2OC(CO)C(O)C2O)c2ncnc(N)c12 (centres undefined)
inactive: OVCAR-5 ovarian 17% | OVCAR-4 ovarian 14%
active: OVCAR-8 ovarian 0.0898% | SK-OV-3 ovarian 2.07% | IGROV1 ovarian -65.7% | OVCAR-3 ovarian -42.3% | HS 578T breast 9.12% | NCI/ADR-RES ovarian 6.9% | T-47D breast -14.9% | MDA-MB-435 melanoma -15.5% | SW-620 colon -15.6% | MCF7 breast -11.2% | HCT-116 colon 2.09% | HCC-2998 colon -9.45% | KM12 colon 1.94%

Cc1cc(O)ccc1C1=NN(c2ccc(S(N)(=O)=O)cc2)C(=O)CC1
inactive: OVCAR-8 ovarian 50.1% | OVCAR-5 ovarian 93% | OVCAR-4 ovarian 59.2% | SK-OV-3 ovarian 64.9% | HS 578T breast 18.8% | NCI/ADR-RES ovarian 22.4% | T-47D breast 45.8% | SW-620 colon 16.2% | MCF7 breast 27.7% | HCT-116 colon 23.3% | HCC-2998 colon 64% | KM12 colon 22.7%
active: IGROV1 ovarian -9.76% | MDA-MB-435 melanoma -21.1%

COc1ccc(/C=C2\N=C(c3cccnc3)N(c3ccccc3)NC2=O)cc1
inactive: RPMI-8226 leukemia 68.5% | OVCAR-5 ovarian 103% | OVCAR-4 ovarian 99.7% | SK-OV-3 ovarian 130% | IGROV1 ovarian 115% | OVCAR-3 ovarian 95.9% | HS 578T breast 92% | NCI/ADR-RES ovarian 100% | T-47D breast 90.2% | BT-549 breast 94.3% | MDA-MB-435 melanoma 97.3% | SW-620 colon 92.3% | MCF7 breast 91.5% | HCT-116 colon 97.1% | HCC-2998 colon 99.7% | KM12 colon 95.3%

O=c1cc(-c2ccc3c(c2)OCCO3)oc2cc(Cl)ccc12
active: OVCAR-4 ovarian -12.5% | SK-OV-3 ovarian 2.04% | IGROV1 ovarian -9.4% | OVCAR-3 ovarian -40.2% | T-47D breast 1.86% | HCT-116 colon -1.49%
inactive: RPMI-8226 leukemia 28.8% | OVCAR-5 ovarian 32.8% | HS 578T breast 41.2% | NCI/ADR-RES ovarian 38.2% | BT-549 breast 81.4% | SW-620 colon 28.6% | MCF7 breast 77.8% | HCC-2998 colon 66.2% | KM12 colon 21.3%

CC(=O)OC1Oc2cc(C)c(C)cc2-c2oc(=O)c(-c3ccc(F)cc3)cc21 (centres undefined)
active: MDA-MB-435 melanoma -7.18%
inactive: OVCAR-8 ovarian 81.9% | OVCAR-5 ovarian 86.2% | OVCAR-4 ovarian 73.2% | SK-OV-3 ovarian 79.1% | IGROV1 ovarian 54.4% | HS 578T breast 60.5% | NCI/ADR-RES ovarian 28.5% | T-47D breast 52.5% | BT-549 breast 89.3% | SW-620 colon 26.7% | MCF7 breast 38.3% | HCT-116 colon 32.2% | HCC-2998 colon 56.7% | KM12 colon 23.7%

Clc1ccc2c(c1)-n1cccc1C(c1ccc3ccccc3c1)=NC2
inactive: OVCAR-5 ovarian 98.4% | OVCAR-4 ovarian 84.2% | SK-OV-3 ovarian 94.5% | IGROV1 ovarian 61.4% | OVCAR-3 ovarian 86.1% | HS 578T breast 110% | NCI/ADR-RES ovarian 77.8% | T-47D breast 76.5% | MDA-MB-435 melanoma 50.4% | MCF7 breast 84.4% | HCT-116 colon 66.4% | HCC-2998 colon 87.9% | KM12 colon 71.8%

CCOC(=O)C(=CNc1ccccc1Cl)C(=O)OCC
inactive: OVCAR-8 ovarian 91.4% | OVCAR-5 ovarian 100% | OVCAR-4 ovarian 91.7% | SK-OV-3 ovarian 113% | IGROV1 ovarian 91.1% | HS 578T breast 129% | NCI/ADR-RES ovarian 91.4% | T-47D breast 95% | BT-549 breast 106% | MDA-MB-435 melanoma 76.9% | SW-620 colon 98.4% | MCF7 breast 93.8% | HCT-116 colon 97.9% | HCC-2998 colon 102% | KM12 colon 105%
